Experimental data: PubChem BioAssay (EPA / NIEHS)
Values joined by “and” are separate entries in the source; they are usually repeats but may differ in a detail not shown here. Equal values may be shown once. Records with an inconclusive call do not appear. The source holds several records for some structures; these can differ, active in one and inactive in another. Active and inactive are the calls of the source. Rule for the calls: active = hit-call score of the fitted dose curve at least 0.9, where 1 is the maximum; inconclusive = response in the unintended direction; inactive = score below 0.9.

target: human Thyroid Receptor alpha (THRa1), THRA (gene 7067) (UniProt P10827); experiment: ATG_THRa1_TRANS: Attagene TRANS-FACTORIAL HepG2 Assay for human Thyroid Receptor alpha (THRa1) (AID 2283014)
Protocol: ATG_TRANS is a cell-based, multiplexed-readout assay that uses HepG2, a human liver cell line, with measurements taken at 24 hours after chemical dosing in a 24-well plate.ATG_THRa1_TRANS is one of 30 assay component(s) measured or calculated from the ATG_TRANS assay. It is designed to make measurements of mRNA induction, a form of inducible reporter, as detected with fluorescence intensity signals by Reverse transcription polymerase chain reaction (RT-PCR) and Capillary electrophoresis technology.Data from the assay component ATG_THRa1_TRANS was analyzed into 1 assay endpoint. This assay endpoint, ATG_THRa1_TRANS, was analyzed in the positive analysis fitting direction relative to DMSO as the negative control and baseline of activity. Using a type of inducible reporter, measures of mRNA for gain-of-signal activity can be used to understand the reporter gene at the transcription factor-level as they relate to the gene THRA. Furthermore, this assay endpoint can be referred to as a primary readout, because this assay has produced multiple assay endpoints where this one serves a reporter gene function. To generalize the intended target to other relatable targets, this assay endpoint is annotated to the nuclear receptor intended target family, where the subfamily is non-steroidal.
Human liver HepG2 cells are transiently transfected with multiple reporter transcription units (MRTUs) in 6-well plates using FuGene 6 reagent (Roche; 3 ml FuGene/1 mg DNA). The MRTU constructs are regulated by a cis-regulating element (promoter). […] A major difference between the CIS and TRANS system is that in CIS activities of endogenous TFs are measured, whereas the TRANS assay evaluates changes in activities of exogenous, chimeric NR-Gal4 proteins. […] At the end of 24 hour incubation, total RNA was isolated using TriZol reagent (Invitrogen). The isolated RNA is then reverse-transcribed using oligo(dT) primer and Mo-MLV reverse transcriptase (Invitrogen) with DNAse I (Ambion) treatment for 30 min. The one-tenth of the produced cDNA was amplified by PCR using Taq DNA polymerase (Invitrogen) and two reporter sequence-specific primers. The PCR products were fluorescently labeled by primer extension with 6-arboxyfluorescein (6-FAM) 5'-labeled reporter sequence-specific primer (2 min at 95 C, 20 s at 68 C and 10 min at 72 C) and these products were digested with 5U of HpaI (New England Biolabs) for 2h at 37 C. The fragments were purified using Qiaquick PCR columns (Qiagen), analyzed on an ABI 3130xL genetic analyzer (Applied Biosystems) with peak positions identified by using a set of X-rhodamine (ROX)-labeled MapMarker1000 molecular weight standards (BioVentures). The raw capillary electrophoresis data was processed using Attagraph software (Attagene).

Sequence of human Thyroid Receptor alpha (THRa1), THRA (gene 7067) (P10827 whole entry, looked up): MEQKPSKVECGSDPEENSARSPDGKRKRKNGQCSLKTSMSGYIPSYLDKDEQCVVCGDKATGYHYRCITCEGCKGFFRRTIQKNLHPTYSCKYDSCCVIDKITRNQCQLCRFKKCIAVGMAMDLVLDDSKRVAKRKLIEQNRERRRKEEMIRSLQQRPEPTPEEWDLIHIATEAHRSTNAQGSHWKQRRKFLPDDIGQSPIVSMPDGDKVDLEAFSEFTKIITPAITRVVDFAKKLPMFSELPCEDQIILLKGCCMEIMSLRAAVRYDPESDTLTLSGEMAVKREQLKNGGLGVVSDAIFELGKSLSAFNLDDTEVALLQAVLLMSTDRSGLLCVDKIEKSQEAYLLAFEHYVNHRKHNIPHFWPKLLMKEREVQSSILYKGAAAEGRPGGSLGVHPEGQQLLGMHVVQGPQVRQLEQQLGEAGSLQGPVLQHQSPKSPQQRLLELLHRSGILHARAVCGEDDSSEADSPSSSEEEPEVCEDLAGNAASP

| SMILES | outcome | AC50 |
| --- | --- | --- |
| CC1=C(C(=O)Nc2ccccc2)SCCO1 | inactive | – |
| COc1cnc(OC)n2nc(NS(=O)(=O)c3c(OCC(F)F)cccc3C(F)(F)F)nc12 | inactive | – |
| CCOP(=S)(OCC)SCn1c(=O)oc2cc(Cl)ccc21 | inactive | – |
| CO/C=C(/C(=O)OC)c1ccccc1Oc1cc(Oc2ccccc2C#N)ncn1 | inactive | 12.2 µM (active) |
| C=CCC1=C(C)C(OC(=O)C2C(C=C(C)C)C2(C)C)CC1=O (stereo not given) | inactive | – |
| CCCCNC(=O)OCC#CI | inactive | – |
| N#Cc1cc(Br)c(O)c(Br)c1 | inactive | – |
| Cc1cc(Cl)ccc1OCC(=O)O | inactive | – |
| CCCCOC(=O)c1ccccc1C(=O)OCCCC | – | 39.6 µM (active) and 35.1 µM (active) and 2.44 µM (active) |
| Fc1ccc(Oc2ccnc3cc(Cl)cc(Cl)c23)cc1 | inactive | – |
| CC(C)C1(C)N=C(c2nc3ccccc3cc2C(=O)O)NC1=O (stereo not given) | inactive | – |
| C=CC1(C)OC(=O)N(c2cc(Cl)cc(Cl)c2)C1=O (stereo not given) | inactive | – |
| CCCC1COC(Cn2cncn2)(c2ccc(Cl)cc2Cl)O1 (stereo not given) | inactive | – |
| CON(C)C(=O)Nc1ccc(Cl)c(Cl)c1 | inactive | 5.27 µM (active) |
| OC(c1ccc(Cl)cc1)(c1cncnc1)c1ccccc1Cl (stereo not given) | inactive | – |
| C#CCOS(=O)OC1CCCCC1Oc1ccc(C(C)(C)C)cc1 (stereo not given) | inactive | – |
| CCOC(=O)C(Cl)Cc1cc(-n2nc(C)n(C(F)F)c2=O)c(F)cc1Cl (stereo not given) | inactive | – |

| SMILES | outcome | AC50 |
| --- | --- | --- |
| COc1ccc(C(c2ccc(OC)cc2)C(Cl)(Cl)Cl)cc1 | inactive | – |
| CCc1nn(C)c(C(=O)NCc2ccc(C(C)(C)C)cc2)c1Cl | – | 0.157 µM (active) |
| N#Cc1nn(-c2c(Cl)cc(C(F)(F)F)cc2Cl)c(N)c1S(=O)C(F)(F)F (stereo not given) | – | 48.7 µM (active) |
| O=C(Nc1ccccc1)Nc1ccnc(Cl)c1 | inactive | – |
| COC(=O)N(OC)c1ccccc1COc1ccn(-c2ccc(Cl)cc2)n1 | – | 3.06 µM (active) |
| COc1nc(C)nc(NC(=O)NS(=O)(=O)c2ccccc2CCC(F)(F)F)n1 | inactive | – |
| Oc1ccccc1-c1ccccc1 | inactive | – |
| CCOc1cc(Oc2ccc(C(F)(F)F)cc2Cl)ccc1[N+](=O)[O-] | inactive | – |
| Cc1ccc(-c2c(Cl)nc(C#N)n2S(=O)(=O)N(C)C)cc1 | inactive | – |
| CCCN(CCC)c1c([N+](=O)[O-])cc(S(N)(=O)=O)cc1[N+](=O)[O-] | inactive | – |
| CC(C)Oc1cc(-n2nc(C(C)(C)C)oc2=O)c(Cl)cc1Cl | inactive | – |
| CCCCC(CC)COC(=O)c1ccccc1C(=O)OCC(CC)CCCC (stereo not given) | inactive | – |
| CCNc1nc(Cl)nc(NC(C)C)n1 | inactive | – |
| COC(=O)C=C(C)OP(=O)(OC)OC | inactive | – |
| O=C(O)c1nc(Cl)ccc1Cl | inactive | – |
| COc1nc(NC(C)C)nc(NC(C)C)n1 | inactive | – |
